# Test results from PubChem BioAssay AID720513 (Broad Institute, 2013).
# Among all 2,100 compounds or so, about 480 (23%) were called active. Not shown: some 5% with an inconclusive outcome. Only a sample is shown. Results with a measured potency or affinity are listed apart. A number with no mark means an inactive call.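 How the source made its calls: active means fitted curve reaches 40% activation at or below the top valid concentration, in every replicate test; inconclusive means replicate tests disagree on the call; inactive means the rest, including activity in the opposite direction.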
# Test: PGC1a acetylation increase, cellular AlphaLISA – cell-based, cherry-picked samples, set 6, dose response (AID 720513);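 further: cells made to overexpress flag tagged PGC1a plus GCN5 acetyltransferase by viral infection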
# Details: U2OS PGC1a acetylation AlphaLISA, overnight, 0 = neutral, -100 = inhibitor control; series mostly up to 19.5 µM; activation (acetylation increase): at the top concentration
row,SMILES,activation (acetylation increase)
1,O=C(Nc1ccc2c(c1)OCO2)N[C@H]1CC[C@H](CCNC(=O)C2CCC2)O[C@@H]1CO,20%
2,CCOC(=O)c1c(NC(=O)c2c(Br)cnn2CC)sc(C)c1C,24.3%
3,CCOC(=O)c1c(NC(=O)/C=C/C(=O)O)sc(C)c1-c1ccc(C(C)(C)C)cc1,-36.6%
4,CN1CCc2c(sc3c2c(NCc2ccco2)nc2nnnn23)C1,25.8%
5,O=C(Cc1cccc(NC(=O)C2CCCN(C(=O)c3ccccc3)C2)c1)Nc1cccc(C(=O)N2CCOCC2)c1 (configuration not stated),9.98%
6,CCn1cnc2cc(NCc3ccc(N(C)C)cc3)ccc21,24.6%
7,O=C(Cc1cccc(NC(=O)C2CCN(C(=O)c3ccccc3)CC2)c1)Nc1cccc(C(=O)N2CCCCC2)c1,2.11%
8,COc1ccc(C(=O)Nc2cc(Cl)ccc2-n2cncn2)c(OC)c1OC,26.7%
9,Cc1noc(/C=C/N(C)C)c1S(=O)(=O)N(C)CC(=O)NC1CCCCC1,-4.8%
10,CCC(=O)N1C[C@H](C)[C@H](OC)CN(C)C(=O)c2cc(NC(=O)c3cnccn3)ccc2OC[C@@H]1C,11.4%
11,Cc1nc2ncnn2c(C)c1CCC(=O)N1CCN(c2ccccn2)CC1,17%
12,O=C(c1ccccc1-c1ccccc1)N1CCN(c2ccccn2)CC1,4.85%
13,COc1ccc2nc(N3CCCC(C(=O)NCCCN4CCN(C)CC4)C3)sc2c1 (configuration not stated),38.8%
14,COc1ccc(CCNC(=O)C2CCN(C(=O)c3ccc(F)cc3)CC2)cc1OC,-1.74%
15,COc1cccc(CNC(=O)C(=O)NCCC2CCCCN2S(=O)(=O)c2ccc(C)cc2)c1 (configuration not stated),40%
16,Cc1ccc(S(=O)(=O)N2CCCC2CNC(=O)c2ccc(F)c(F)c2)cc1 (configuration not stated),16.1%
17,Nc1cc2ccncc2c2ccccc12,-9.67%
18,Cc1cc(Sc2nnc(N)s2)c2ccccc2n1,-27.3%
19,O=c1c2cccnc2n(-c2ccccc2)n1Cc1ccc(Cl)cc1,1.82%
20,O=C(Nc1ccc(-c2cn3c(n2)SCC3)cc1)c1ccc2ccccc2n1,11.9%
21,CCN(CC(=O)Nc1ccccc1OC)C(=O)C1CCC1,28.4%
22,COc1ccc(C(=O)Nc2cccc(NC(=O)c3ccc(OC)c(OC)c3)n2)cc1OC,-64.7%
23,CCc1c(C(=O)NC2CCCCC2)[nH]c(C)c1C(C)=O,-18.3%
24,CCn1c(C(=O)NC2CCC(C)CC2)cc2sccc21 (configuration not stated),12.7%
25,CN(Cc1c(F)cccc1Cl)c1nnnn1-c1ccccc1,35.9%
26,CN(Cc1c(F)cccc1Cl)C(=O)CNC(=O)c1sc2ccccc2c1Cl,-15.4%

row,SMILES,activation (acetylation increase)
1,CN(c1cc2c(c3c1ccn3C)C1CCC2C1)C1CCCCC1 (configuration not stated),3.95%
2,CCN(CC)CCNc1nc(-c2ccc(OC)cc2)c(-c2ccc(OC)cc2)s1,7.51%
3,CCCCNC(=O)C1CCN(Cc2ccccn2)CC1,12%
4,CC1(Cc2cc(Cl)ccc2C(F)(F)F)C(=O)Nc2ccc(S(=O)(=O)NC3CCCCC3)cc21 (configuration not stated),22.5%
5,N#C/C(=C(/O)c1cc2ccccc2o1)c1nc2ccccc2s1,-9.17%
6,O=S(=O)(/C(=C\c1ccc(C(F)(F)F)cc1)c1nc2ccccc2[nH]1)c1ccccc1,-97.6%
7,CC(=O)Nc1cc(OC(C)=O)c2nonc2c1OC(C)=O,-109%
8,Cc1ccccc1CSc1nnc(-c2ccco2)n1Cc1ccco1,21.1%
9,COCC(=O)Nc1ccc2c(c1)OC[C@@H](C)N(CCc1ccccc1)C[C@H](C)[C@@H](OC)CN(C)C2=O,-19.2%
10,Cc1cccc(-n2c(=O)cc(N3CCN(c4ccc(F)cc4)CC3)[nH]c2=O)c1,-9.82%
11,CC(C)c1nnc(NC(=O)CCS(=O)(=O)c2nc(-c3cccs3)cc(C(F)(F)F)n2)s1,27.3% [at 10 µM]
12,COC(=O)c1ccc(CSc2nc3c(cnn3-c3ccc(Cl)cc3)c(=O)[nH]2)o1,-0.884%
13,O=C(NCc1ccc2c(c1)OCO2)C1CCN(S(=O)(=O)c2cccs2)CC1,-15.6%
14,CC(=O)N1CCN(S(=O)(=O)c2cccc(C(=O)Nc3ccc4c(c3)OCO4)c2)CC1,-13%
15,Cc1cc(C)n(-c2nc(O)cc(=O)[nH]2)n1,-8.66%
16,C[C@H]1CN([C@@H](C)CO)C(=O)CCCn2nncc2CO[C@@H]1CN(C)C(=O)Nc1ccccc1,-6.76%
17,O=C(Cc1ccc(Cl)cc1)Nc1ncccn1,-5.97%
18,NS(=O)(=O)c1cccc(NC(=O)CSc2ccccn2)c1,-24.2%
19,CC(C)OC(=O)c1c(F)c(F)c(N2CCOCC2)c(F)c1F,0.447%
20,Cc1noc(C)c1S(=O)(=O)N(C)C[C@H]1Oc2ccc(NC(=O)Nc3ccccc3)cc2CC(=O)N([C@H](C)CO)C[C@H]1C,8.56% [at 21 µM]
21,CCC(CC)NC(=O)Cc1ccc(S(=O)(=O)N2CCOCC2)s1,3.69%
22,O=S(=O)(c1ccc(Br)s1)N1CCN(Cc2ccc3c(c2)OCO3)CC1,-20.2%
23,Cc1cccnc1C(NC(=O)C1CCN(Cc2cn(C)c3ccccc23)CC1)c1ccc(Cl)cc1 (configuration not stated),19% [at 10 µM]
24,Cc1c(/C(O)=C2\C(=O)C(=O)N(CCCN(C)C)C2c2ccccc2)cnn1-c1ccccc1 (configuration not stated),-10.2%
25,CC1CN(c2oc(-c3cccs3)nc2C#N)CC(C)O1 (configuration not stated),4.91%
26,COc1ccc(C2=NOC(C(=O)Nc3cccnc3)C2)cc1 (configuration not stated),28.1%

row,SMILES,activation (acetylation increase)
1,Cc1ccc(CNC(=O)c2ccc(CS(=O)(=O)c3ccccc3)o2)cc1,0.639%
2,O=C(c1cccc(F)c1)N1CCN(C(=O)c2cc(-c3ccc(Cl)cc3Cl)on2)CC1,-4.66%
3,C[C@H](CO)N1C[C@H](C)[C@@H](CN(C)CC2CCOCC2)Oc2ncc(Br)cc2C1=O,-20%
4,O=c1c(Cl)c(NCCCO)cnn1-c1nc2ccccc2[nH]1,34% [at 10 µM]
5,COc1ccc(NC(=O)CN(C)C(=O)CCNC(=O)c2ccccc2OC)cc1,40.4%
6,COc1ccc(Nc2ccnc3ccccc23)cc1,-21.6%
7,COc1ccc(C(=O)Sc2nncc3ccccc23)cc1,20.9%
8,c1ccc(CNc2ncnc3nc[nH]c23)cc1,4.97%
9,Brc1ccc2ncnc(NCc3ccccc3)c2c1,-9.22%
10,CC(=O)Nc1ccc(Oc2sc(C(=O)c3ccccc3)c(N)c2C#N)cc1,10.3%
11,Nc1nn(-c2ccccc2)nc1C(=O)OCc1ccccc1,-22.4%
12,N#Cc1c(-c2cccc(Br)c2)cc(-c2ccco2)[nH]c1=O,9.15%
13,COCc1ccc(CN2CCC(n3nccc3NC(=O)c3ccc4c(c3)OCO4)CC2)o1,-5.4%
14,CSCC(=O)N1CCCC(CO)(Cc2ccccc2C)C1 (configuration not stated),10.3%
15,CO[C@H]1CN(C)C(=O)c2cc(NS(C)(=O)=O)ccc2OC[C@H](C)N(C(=O)NC(C)C)C[C@@H]1C,2.58%
16,O=C(/C=C/c1ccc(N2CCCCC2)c([N+](=O)[O-])c1)c1ccc(O)cc1,-41.9%
17,Cc1ccc(Nc2nc(C)cc(C)c2C(N)=O)c(C)c1,33.1%
18,O=c1[nH]nc(-c2ccc(NCCCO)c([N+](=O)[O-])c2)c2ccccc12,-24.9%
19,Cc1ccc(NC(=O)C2C(c3ccccc3)C2(Cl)Cl)c(C)c1 (configuration not stated),33.3%
20,CCOc1ccc2nnc(-c3ccc(Br)cc3)n2n1,-12.6%
21,CS(=O)(=O)Nc1ccc2c(c1)[C@@H]1C[C@H](CC(=O)N3CCc4ccccc4C3)O[C@@H](CO)[C@@H]1O2,-3.22%
22,Nc1ncc([N+](=O)[O-])c(N2CCCCCC2)n1,30.6%
23,CCNC(=O)NC(=O)COc1ccccc1C#N,-4.29%
24,O=C1c2ccccc2-[n+]2ccc3c([nH]c4ccccc43)c21,-95.9%
25,Cc1[nH]c(=O)[nH]c(=O)c1S(=O)(=O)Nc1ccc(F)c(Cl)c1,-9.01%
26,CCc1ccc(NC(=O)CSc2nnc(-c3cnccn3)n2Cc2ccco2)cc1,-3.13%

row,SMILES,activation (acetylation increase)
1,CCn1c(SCC(=O)Nc2ccc(OC)c(OC)c2)nnc1-c1cccs1,-4.29%
2,COCC(=O)OCC(=O)Nc1cc(C(C)(C)C)nn1-c1ccccc1,16.7%
3,CN1[C@@H]2CC(OC(=O)[C@H](CO)c3ccccc3)C[C@H]1[C@@H]1O[C@@H]12 (some centres not stated),-9.22%
4,CCOC(=O)C1CN(S(=O)(=O)c2ccc(C)cc2)c2cc(S(=O)(=O)CC)ccc2O1 (configuration not stated),50.5%
5,CCOC(=O)C1CN(S(=O)(=O)c2ccccc2)c2cc(S(=O)(=O)CC)ccc2O1 (configuration not stated),11.5%
6,Cc1cc2nc(/C=C/c3cccnc3)[nH]c2cc1C,-9.66%
7,COc1ccc(C2c3[nH]c4ccccc4c3C[C@H]3C(=O)N(c4ccccc4C(=O)N4CCC[C@@H]4C(=O)O)C(=O)N23)cc1 (some centres not stated),13.7%
8,O=C(CCC1CCN(Cc2ccccc2Cl)CC1)NC1CC1,4.09%
9,CC(=O)NC1CCN(CC(=O)Nc2nccs2)CC1,14.7%
10,Cc1ccccc1Oc1cc(-n2ncc(Cl)c(Cl)c2=O)ncn1,-121%
11,O=C(Cc1ccccc1)Nc1ccc(Cl)cn1,-6.87%
12,CC(C)(C)NC(=O)Cn1nnc(-c2ccccc2NC(=O)c2ccco2)n1,34.3%
13,Cc1noc(C)c1NC(=O)Nc1ccc2c(c1)C(=O)N([C@@H](C)CO)C[C@@H](C)[C@@H](CN(C)CC1CCCCC1)OCCCC[C@H](C)O2,12.9%
14,COc1cc(CN2CCN(Cc3ccccc3C(F)(F)F)CC2)cc(OC)c1OC,25.1%
15,COc1ccccc1CN1C[C@@H]2C[C@@H](c3cccc(C)n3)N3CCC[C@@]23C1=O,-3.7%
16,Cc1nc(C(C)N(C)Cc2nc(-c3ccc4c(c3)OCO4)no2)c(C)s1 (configuration not stated),-3.64%
17,CC(=O)c1cccc(NC(=O)Nc2cccnc2)c1,24.1%
18,C#CC(CC)(CC)NC(=O)c1ccc(Br)s1,14.2%
19,CC(NC(=O)Nc1cccnc1)(C(F)(F)F)C(F)(F)F,10.9%
20,COc1ccccc1C#Cc1ccc2c(c1)O[C@@H](CN(C)Cc1cccnc1)[C@H](C)CN([C@H](C)CO)S2(=O)=O,-88.9%
21,OC(c1cc(C(F)(F)F)nc2c(C(F)(F)F)cccc12)C1CCCCN1 (configuration not stated),-96.5%
22,Cc1ccc(-c2cnc3c(c2)C(=O)N([C@H](C)CO)C[C@H](C)[C@@H](CN(C)C)O3)cc1,-14.1%
23,C[C@@H](C(=O)Nc1cc(C(F)(F)F)ccc1N1CCOCC1)N1C(=O)C2CC=CCC2C1=O (some centres not stated),18.7%
24,C[C@@H]1CCCCO[C@H](CN(C)Cc2ccc(Cl)c(Cl)c2)[C@H](C)CN([C@@H](C)CO)C(=O)c2cc(NC(=O)Nc3ccc(F)cc3)ccc2O1,-62.8%
